Data from PubChem BioAssay AID743364 (National Center for Advancing Translational Sciences (NCATS), 2014).
The source made the active and inactive calls. Calls follow the shape of the dose curve; as a rule, active = well fitted curve in the direction sought with a large enough effect; inactive = no such curve, though single readings can be large or run the other way.

experiment: qHTS profiling of inhibitors of Plasmodium falciparum (3D7) proliferation (acoustic dispense); conditions: P. falciparum 3D7 in erythrocytes, SYBR Green, 72 h; series mostly up to 49.8 µM
Text: Plasmodium falciparum is a virulent malarial parasite that kills 1-2 million people worldwide each year. Transmitted by mosquitoes, the sporozoite form of the parasite enters the blood stream to infect hepatocytes, where they become merozoites that infect red blood cells (erythrocytes). Within erythrocytes, merozoites begin a […] cycle of growth and division, after which the parasite is released to infect new red blood cells. Gametocytes, which form within erythrocytes as well, circulate in the bloodstream and are ingested by the mosquito, thereby completing the life cycle. To profile malarial isolates for differential chemical responses and to identify inhibitors of malarial growth, an assay that measures P. falciparum growth and replication within erythrocytes was employed. This assay uses a DNA binding fluorescent dye (SYBR Green) to detect parasite DNA following cell lysis. Because mature erythrocytes lack DNA, only Plasmodium-derived DNA is detected.
The SYBR Green viability assay was adapted from a method described previously (Plouffe et al., 2008). For screening 3 ul culture medium was dispensed into 1536 well black clear bottom plates (Aurora Biotechnologies) using a Multidrop Combi (Thermo Fisher Scientific Inc.), 23 nL of compounds in DMSO were added by an acoustic dispenser (EDC Biosystems), and 5 ul of erythrocytes infected with P. falciparum (0.3% parasitemia, 2.5% hematocrit final concentration) were added. The plates were incubated at 37 C in a humidified incubator in 5% CO2 for 72 h, and 2 ul lysis buffer (20 mM Tris HCl, 10 mM EDTA, 0.16% saponin, 1.6% triton X, 10X SYBR Green I supplied as 10,000X […] by Invitrogen) was added to each well. The plates were mixed for 25 sec with gentle shaking and incubated overnight at room temperature in the dark. The following morning, fluorescence intensity at 485(14) nm excitation and 535(25) nm emission wavelengths was measured on an EnVision (Perkin Elmer) plate reader. Plate reads were normalized relative to the control inhibitor (0.29 uM artemisinin) and vehicle (DMSO) wells present on each plate and then corrected by an algorithm using vehicle-only control plates at the beginning and end of the compound plate stack.

SMILES	outcome
CC(C)Oc1cc(Nc2nc(N[C@@H](C)c3ccc(F)cn3)ncc2Cl)[nH]n1	inactive
C=C[C@@H]1CN2CC[C@@H]1C[C@H]2[C@H](O)c1ccnc2ccc(OC)cc12	inactive
CS[C@H]1SC[C@@H]2C(=O)N(C)[C@H](C(C)C)C(=O)OC[C@H](NC(=O)c3cnc4ccccc4n3)C(=O)N[C@H](C)C(=O)N(C)[C@@H]1C(=O)N(C)[C@H](C(C)C)C(=O)OC[C@H](NC(=O)c1cnc3ccccc3n1)C(=O)N[C@H](C)C(=O)N2C	inactive
NC1CCC(Nc2nc(Nc3ccc(C(=O)N4CCCCC4)cc3)c3ncn(-c4cccc(F)c4)c3n2)CC1 (stereo not given)	inactive
COC(=O)c1ccc2c(C(=Nc3ccc(N(C)C(=O)CN4CCN(C)CC4)cc3)c3ccccc3)c(O)[nH]c2c1	inactive
CC[C@]1(O)C[C@H]2CN(CCC3=c4ccccc4=N[C]3[C@@](C(=O)OC)(c3cc4c(cc3OC)N(C)[C@H]3[C@@](O)(C(N)=O)[C@H](O)[C@]5(CC)C=CCN6CC[C@]43[C@@H]65)C2)C1	inactive
CN[C@@H]1C[C@H]2O[C@@](C)([C@H]1OC)n1c3ccccc3c3c4c(c5c6ccccc6n2c5c31)C(=O)N[C@H]4O	inactive
CN([C@@H](Cc1ccc(OS(=O)(=O)c2cccc3cnccc23)cc1)C(=O)N1CCN(c2ccccc2)CC1)S(=O)(=O)c1cccc2cnccc12	inactive
CN(C)c1ccc2nc3ccc(=[N+](C)C)cc-3sc2c1	inactive
COc1cc(C)c2c(Oc3cccc(C(F)(F)F)c3)c(OC)cc(NCCCC(C)N)c2n1 (stereo not given)	inactive
C[C@H](Cn1cnc2c(N)ncnc21)OCP(=O)(O)O	inactive
C=C[C@@H]1CN2CCC1C[C@@H]2C(O)c1ccnc2ccc(OC)cc12 (stereo not given in full)	inactive
CC(C)n1nc(-c2ccc3oc(N)nc3c2)c2c(N)ncnc21	inactive
CCn1nnc2c(N3CCOCC3)nc(-c3ccc(NC(=O)Nc4ccc(C(=O)N5CCN(C)CC5)cc4)cc3)nc21	inactive
CCN(CC)Cc1cc(Nc2ccnc3cc(Cl)ccc23)ccc1O	inactive
CC(=O)Nc1nc(C)c(-c2ccc(Cl)c(S(=O)(=O)NCCO)c2)s1	inactive
O=C1NC(=O)C(=Cc2ccc3nccc(-c4ccncc4)c3c2)S1	inactive
CCC[C@H](Nc1nc(-c2ccc(NC(=O)NCC)c(OC)c2)ncc1C)c1cccnc1	inactive
Cc1nc2cnc3ccc(C#Cc4cccnc4)cc3c2n1-c1ccc(C(C)(C)C#N)cc1	inactive
COc1cc2nc(N3CCCN(C)CC3)nc(NC3CCN(Cc4ccccc4)CC3)c2cc1OC	inactive

SMILES	outcome
CC(C)N=C(N)N=C(N)Nc1ccc(Cl)cc1	inactive
COc1ncc(-c2ccc3nccc(-c4ccnnc4)c3c2)cc1NS(=O)(=O)c1ccc(F)cc1F	inactive
C[C@@H]1CCC2[C@@H](C)[C@@H](O)O[C@@H]3O[C@@]4(C)CC[C@@H]1[C@@]23OO4 (stereo not given in full)	inactive
C[C@H]1Cc2c([nH]c3cc(Cl)c(F)cc23)[C@@]2(N1)C(=O)Nc1ccc(Cl)cc12	inactive
CSc1cccc(Nc2ncc3cc(-c4c(Cl)cccc4Cl)c(=O)n(C)c3n2)c1	inactive
O=C1C(=O)c2ccccc2C(O)=C1C1CCC(c2ccc(Cl)cc2)CC1 (stereo not given)	inactive
COc1ccc(-c2nc(N3CCOCC3)c3sc(CN(C)c4ncc(C(=O)NO)cn4)cc3n2)cn1	inactive
COc1ccc2cc3[n+](cc2c1OC)CCc1cc2c(cc1-3)OCO2	inactive
CN(C(=O)OC(C)(C)C)[C@@H](Cc1ccc(O[S+](=O)([O-])c2cccc3cnccc23)cc1)C(=O)N1CCN(C(=O)OCc2ccccc2)CC1	inactive
COc1cc(NCc2ccc3nc(N)nc(N)c3c2C)cc(OC)c1OC	inactive
O=C1c2c(O)ccc(O)c2C(=O)c2c(NCCNCCO)ccc(NCCNCCO)c21	inactive
COc1ncnc(NS(=O)(=O)c2ccc(N)cc2)c1OC	inactive
C[C@@H](Oc1ccc2[nH]nc(C=Cc3cnn(CCO)c3)c2c1)c1c(Cl)cncc1Cl	inactive
CCCCN(CCCC)CCC(O)c1cc2c(Cl)cc(Cl)cc2c2cc(C(F)(F)F)ccc12 (stereo not given)	inactive
Cn1c(=O)c(-c2c(Cl)cccc2Cl)cc2cnc(Nc3cccc(C(=O)O)c3)nc21	inactive
O=C(Nc1ccc([N+](=O)[O-])cc1Cl)c1cc(Cl)ccc1O	inactive
COc1ccc(-c2cc3c(C)nc(N)nc3n(C3CCC(OCCO)CC3)c2=O)cn1 (stereo not given)	inactive
CC(=NNC(=S)N1CCC1)c1ccccn1	inactive
CCCCN(CCCC)CC(O)c1cc(Cl)cc2c1-c1ccc(Cl)cc1C2=Cc1ccc(Cl)cc1 (stereo not given)	inactive
Cc1cn(-c2cc(NC(=O)c3ccc(C)c(Nc4nccc(-c5cccnc5)n4)c3)cc(C(F)(F)F)c2)cn1	inactive
